Test results taken from PubChem BioAssay AID1159580 (chemical genetic matrix, 2015).
Several values for one entry are separate records, joined by “and”; a condition that tells them apart may be missing. Equal entries are not always repeated. Among all 5,500 compounds or so, about 2,000 (36%) were called active. About 18% were inconclusive and are not listed. No stated cut-off is given here; in the data, active means normalized growth mostly below about 0.91 (no sharp cut-off); inconclusive means no clear call, values can overlap the other calls; inactive means mostly above about 0.92. The list shows a part of the results.

Assay: chemical genetic growth profiling, strain panel (AID 1159580);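 further: tested at 20 µM; growth read once vehicle control cultures reached saturation at 30 °C; 1 = growth at the plate median or of vehicle wells; lower values mean less growth of the strain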
Conditions: growth OD

Measured: normalized growth

CN/C(=C\[N+](=O)[O-])NCCSCc1ccc(CN(C)C)o1
inactive: S. cerevisiae deletion strains, locus YKL009W, strain mrt4, active compounds read low 1.02 | S. cerevisiae deletion strains, locus YKL068W, active compounds read low 0.999 | S. cerevisiae deletion strains, locus YKL085W, strain MDH1 (second series), active compounds read low 1.01 | S. cerevisiae deletion strains, locus YKL085W, strain MDH1, active compounds read low 1.01 | S. cerevisiae deletion strains, locus YKL160W, strain elf1, active compounds read low 0.988 | S. cerevisiae deletion strains, locus YKL190W, strain CNB1, active compounds read low 1.01 | S. cerevisiae deletion strains, locus YKR001C, strain vps1, active compounds read low 0.993 | S. cerevisiae deletion strains, locus YKR026C, strain gcn3, active compounds read low 1 | S. cerevisiae deletion strains, locus YKR091W, strain srl3, active compounds read low 0.988 | S. cerevisiae deletion strains, locus YLL001W, strain dnm1, active compounds read low 0.989 | S. cerevisiae deletion strains, locus YLL026W, active compounds read low 0.992 | S. cerevisiae deletion strains, locus YLL041C, strain sdh2, active compounds read low 0.979 | S. cerevisiae deletion strains, locus YLR027C, strain aat2, active compounds read low 0.989 | S. cerevisiae deletion strains, locus YLR039C, strain RIC1, active compounds read low 1.05 | S. cerevisiae deletion strains, locus YLR058C, strain SHM2, active compounds read low 1.03 | S. cerevisiae deletion strains, locus YLR102C, strain apc9, active compounds read low 0.977 | S. cerevisiae deletion strains, locus YLR113W, strain HOG1, active compounds read low 0.996 | S. cerevisiae deletion strains, locus YLR221C, strain rsa3, active compounds read low 0.993 | S. cerevisiae deletion strains, locus YLR258W, strain gsy2, active compounds read low 0.99 | S. cerevisiae deletion strains, locus YLR262C, strain YPT6 (second series), active compounds read low 0.972 | S. cerevisiae deletion strains, locus YLR262C, strain YPT6, active compounds read low 1.11 | S. cerevisiae deletion strains, locus YLR268W, strain sec22, active compounds read low 0.997 | S. cerevisiae deletion strains, locus YLR320W, strain mms22, active compounds read low 0.99 | S. cerevisiae deletion strains, locus YLR330W, strain CHS5, active compounds read low 1.01 | S. cerevisiae deletion strains, locus YLR342W, strain FKS1 (second series), active compounds read low 1.01 | S. cerevisiae deletion strains, locus YLR342W, strain FKS1, active compounds read low 0.969 | S. cerevisiae deletion strains, locus YLR357W, strain rsc2, active compounds read low 0.908 | S. cerevisiae deletion strains, locus YLR370C, strain arc18, active compounds read low 0.982 | S. cerevisiae deletion strains, locus YLR371W, strain rom2, active compounds read low 0.983 | S. cerevisiae deletion strains, locus YLR384C, strain iki3, active compounds read low 0.989 | S. cerevisiae deletion strains, locus YLR418C, strain cdc73, active compounds read low 0.994 | S. cerevisiae deletion strains, locus YML016C, strain PPZ1, active compounds read low 1.02 | S. cerevisiae deletion strains, locus YML032C, strain rad52, active compounds read low 0.977 | S. cerevisiae deletion strains, locus YML120C, strain ndi1, active compounds read low 0.981 | S. cerevisiae deletion strains, locus YML124C, strain tub3, active compounds read low 0.991 | S. cerevisiae deletion strains, locus YMR058W, strain fet3, active compounds read low 0.979 | S. cerevisiae deletion strains, locus YMR078C, strain ctf18, active compounds read low 0.987 | S. cerevisiae deletion strains, locus YMR125W, strain sto1, active compounds read low 0.982 | S. cerevisiae deletion strains, locus YMR129W, active compounds read low 0.995 | S. cerevisiae deletion strains, locus YMR205C, strain PFK2, active compounds read low 0.976 | S. cerevisiae deletion strains, locus YMR223W, strain ubp8, active compounds read low 0.996 | S. cerevisiae deletion strains, locus YMR231W, strain pep5, active compounds read low 0.997 | S. cerevisiae deletion strains, locus YMR263W, strain SAP30, active compounds read low 1.04 and 1 | S. cerevisiae deletion strains, locus YMR307W, strain GAS1, active compounds read low 1.07 and 1.03 | S. cerevisiae deletion strains, locus YNL067W, strain RPL9B, active compounds read low 1.04 | S. cerevisiae deletion strains, locus YNL071W, strain lat1, active compounds read low 0.987 | S. cerevisiae deletion strains, locus YNL128W, strain TEP1, active compounds read low 1.02 | S. cerevisiae deletion strains, locus YNL153C, strain GIM3, active compounds read low 1.01 | S. cerevisiae deletion strains, locus YNL175C, strain NOP13, active compounds read low 0.997 | S. cerevisiae deletion strains, locus YNL183C, strain NPR1, active compounds read low 0.944 | S. cerevisiae deletion strains, locus YNL197C, strain WHI3, active compounds read low 1.01 | S. cerevisiae deletion strains, locus YNL209W, strain ssb2, active compounds read low 0.994 | S. cerevisiae deletion strains, locus YNL224C, strain SQS1, active compounds read low 0.998 | S. cerevisiae deletion strains, locus YNL233W, strain BNI4, active compounds read low 1.03 | S. cerevisiae deletion strains, locus YNL248C, strain rpa49, active compounds read low 0.98 | S. cerevisiae deletion strains, locus YNL250W, strain rad50, active compounds read low 0.982 | S. cerevisiae deletion strains, locus YNL271C, strain bni1, active compounds read low 0.974 | S. cerevisiae deletion strains, locus YNL298W, strain CLA4, active compounds read low 1 | S. cerevisiae deletion strains, locus YNL307C, strain MCK1, active compounds read low 0.986 | S. cerevisiae deletion strains, locus YNL322C, strain KRE1 (second series), active compounds read low 0.96 | S. cerevisiae deletion strains, locus YNL322C, strain KRE1, active compounds read low 1.01 | S. cerevisiae deletion strains, locus YNR049C, strain mso1, active compounds read low 0.988 | S. cerevisiae deletion strains, locus YNR052C, strain pop2, active compounds read low 0.984 | S. cerevisiae deletion strains, locus YOL006C, strain TOP1, active compounds read low 1.13 | S. cerevisiae deletion strains, locus YOL012C, strain htz1 1.11 | S. cerevisiae deletion strains, locus YOL147C, strain pex11, active compounds read low 0.99 | S. cerevisiae deletion strains, locus YOR001W, strain rrp6, active compounds read low 0.982 | S. cerevisiae deletion strains, locus YOR061W, strain CKA2, active compounds read low 1.02 | S. cerevisiae deletion strains, locus YOR069W, strain VPS5, active compounds read low 1.02 | S. cerevisiae deletion strains, locus YOR070C, strain gyp1, active compounds read low 0.989 | S. cerevisiae deletion strains, locus YOR080W, strain dia2, active compounds read low 0.99 | S. cerevisiae deletion strains, locus YOR083W, strain WHI5 (second series), active compounds read low 1.02 | S. cerevisiae deletion strains, locus YOR083W, strain WHI5, active compounds read low 0.982 | S. cerevisiae deletion strains, locus YOR106W, strain vam3, active compounds read low 0.999 | S. cerevisiae deletion strains, locus YOR136W, strain idh2, active compounds read low 0.982 | S. cerevisiae deletion strains, locus YOR144C, strain elg1, active compounds read low 0.992 | S. cerevisiae deletion strains, locus YOR184W, strain ser1, active compounds read low 0.994 | S. cerevisiae deletion strains, locus YOR231W, strain MKK1, active compounds read low 0.99 | S. cerevisiae deletion strains, locus YOR265W, strain rbl2, active compounds read low 0.974 | S. cerevisiae deletion strains, locus YOR270C, strain vph1, active compounds read low 1 | S. cerevisiae deletion strains, locus YOR290C, strain snf2, active compounds read low 0.996 | S. cerevisiae deletion strains, locus YOR316C, strain cot1, active compounds read low 0.985 | S. cerevisiae deletion strains, locus YPL051W, strain arl3, active compounds read low 1 | S. cerevisiae deletion strains, locus YPL055C, strain LGE1, active compounds read low 0.991 | S. cerevisiae deletion strains, locus YPL078C, strain atp4, active compounds read low 0.982 | S. cerevisiae deletion strains, locus YPL106C, strain sse1, active compounds read low 0.956 | S. cerevisiae deletion strains, locus YPL240C, strain hsp82, active compounds read low 0.99 | S. cerevisiae deletion strains, locus YPL241C, strain CIN2, active compounds read low 1 | S. cerevisiae deletion strains, locus YPL256C, strain CLN2, active compounds read low 0.968 | S. cerevisiae deletion strains, locus YPR119W, strain clb2, active compounds read low 0.988 | S. cerevisiae deletion strains, locus YPR141C, strain kar3, active compounds read low 0.995 | S. cerevisiae deletion strains, locus YPR163C, strain tif3, active compounds read low 0.993 | S. cerevisiae deletion strains, locus YPR167C, strain met16, active compounds read low 0.98 | S. cerevisiae deletion strains, strain wtn01, active compounds read low 0.987 | S. cerevisiae strains, strain wild type, active compounds read low 1.02
